# Experimental data from PubChem BioAssay (NCI).
# This is part of a sample that, as a whole, favours compounds with a hit. Of some 83,000 tested, about 20% had one in any assay.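 Compound tested at a single concentration for 48 hours in 96-well plates; a percent growth value below 10 was scored as active.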 A number with no mark means an inactive call. The source made the active and inactive calls.
# Experiments:
# Assay in all cases: NCI-60 one-dose screen, 48 h (100 = growth as untreated, 0 = no growth, -100 = all killed)
# Settings in all cases: 10 µM unless noted
# [1] = test system: HT29 colon
# [2] = test system: SNB-75 CNS
# [3] = test system: SNB-19 CNS
# [4] = test system: U251 CNS
# [5] = test system: PC-3 prostate
# [6] = test system: SK-MEL-5 melanoma
# [7] = test system: UACC-62 melanoma
# [8] = test system: LOX IMVI melanoma
# [9] = test system: SK-MEL-28 melanoma
Compound,growth [1],growth [2],growth [3],growth [4],growth [5],growth [6],growth [7],growth [8],growth [9]
CCCCCCCCN(CCCCCCCC)C(=N)c1ccnc2ccccc12,-87.1% (active),-95.7% (active),-70.8% (active),-95.6% (active),-88.7% (active),-96.6% (active),-74.5% (active),-100% (active),-86% (active)
N=C(N)c1ccc(-c2ccc(-c3ccc(Cl)c(Cl)c3)o2)cc1,-20.3% (active),78.6%,25.4%,-36.9% (active),47.4%,83.5%,93.5%,-96% (active),59.7%
O=C1/C(=C/c2ccc([N+](=O)[O-])cc2)COc2ccc(O)c(O)c21,4.87% (active),18.8%,15%,-34.7% (active),-6.72% (active),–,-19.2% (active),-75.5% (active),54.6%
CN1C[C@@H](c2ccc(Cl)cc2)[C@]2(NC(=S)N(c3ccc(F)c(Cl)c3)C2=O)[C@@]12C(=O)NC1C=CC(Cl)=C[C@H]12 (stereo partly specified),33.4%,53.2%,47.2%,59.9%,8.42% (active),44.5%,55.7%,43.5%,72.6%
COc1ccc(C(=O)/C=C/c2cc3c(c(OC)c2)OCC(=O)N3)cc1,19.2%,20.7%,76.1%,67.6%,49.6%,84.2%,85.3%,40.1%,73.1%
Cc1nc(Nc2ccc(NC(=S)Nc3ccccc3)cc2)c2ccccc2n1,107%,104%,105%,101%,99.2%,–,95.1%,97.9%,108%
Nc1nc(I)c2ncn(C3OC(CO)C(O)C3O)c2n1 (stereo unspecified),–,130%,102%,100%,124%,102%,90.4%,93.5%,126%
CN(C)c1ccc(/C=C2\C=C(c3ccccc3)N(CCc3ccccc3)C2=O)cc1,77.8%,-29.1% (active),46.6%,33.2%,52.3%,82.7%,67.3%,48.9%,89.8%
OC(c1cccc(OCc2ccccc2)c1)c1nnc(-c2ccccc2)o1 (stereo unspecified),116%,94.2%,99.4%,96.7%,81%,66.4%,61.7%,84.9%,108%
COc1ccc(/C(C)=C(\c2ccc(Cl)cc2)c2ccc(OCCN3CCCCC3)cc2)cc1F,4.57% (active),65%,58.3%,34.1%,28%,57.1%,–,-73.1% (active),-21.3% (active)
COc1cccc(/C=C2\COc3ccc(O)cc3C2=O)c1OC,–,86.5%,67.4%,54.3%,56.2%,–,71%,-19.7% (active),96.6%
CN(C)CCCCNc1ccc(NCCCCN(C)C)c2c1C(=O)c1c(O)ccc(O)c1C2=O,-52.3% (active),–,2.06% (active),-85.6% (active),-76.9% (active),89.4%,–,–,112%
N#Cc1c(N)n2c(nc1=Nc1ccc([N+](=O)[O-])cc1)sc1cc(Cl)ccc12,99.2%,60.9%,95.7%,85.8%,81.8%,73%,53.1%,79.4%,106%
C[N+](C)(C)CCOC(OCC[N+](C)(C)C)(c1ccccc1)c1ccccc1,104%,87.3%,–,104%,92.7%,110%,99.3%,98.6%,104%
COc1ccc(-c2cc(-c3cc(OC)ccc3OC)[nH]c(=O)c2C#N)cc1,38.1%,56.4%,68.1%,39.5%,72.6%,40.1%,47.7%,44.6%,74.8%
CNC(=O)c1cc(Oc2ccc3nc(NC(=O)Nc4cc(C(F)(F)F)cc(C(F)(F)F)c4)sc3c2)ccn1,-71.3% (active),-71.3% (active),2.44% (active),-81.8% (active),-38.9% (active),-47.6% (active),-63.3% (active),–,-71% (active)
CCCCCCCCCCCCCCCCCC1=NCCN1C(=O)OCCO,-47.6% (active),45.1%,75.9%,-46% (active),28.4%,80.3%,59.6%,27.8%,61.3%
CC(C)(C)OC(=O)N1Cc2cc3ccccc3nc2C1CO (stereo unspecified),101%,76.8%,111%,103%,–,96.9%,100%,101%,101%
CN1C[C@@H](c2ccc(Cl)cc2)[C@]2(NC(=S)N(c3ccccc3)C2=O)[C@@]12C(=O)NC1C=CC(Br)=C[C@H]12 (stereo partly specified),61.5%,69.6%,86.2%,72.5%,28.1%,64%,–,75.5%,95.4%
CCCCN(CCCC)CCCn1c(=O)c2sc3ncccc3c2n2nnc(-c3ccccc3)c12,74.4%,86.1%,101%,95.3%,91.3%,107%,90.8%,110%,98.4%
CCOC(=O)c1ccc(-c2ccc3cc(OC)ccc3c2)nc1C,80.2%,110%,99.6%,104%,100%,107%,85.2%,105%,91.5%
CC(C)N(CCOC(=O)Nc1ccccc1Cl)C(C)C,97.1%,107%,98.6%,98.8%,74%,97.5%,96.4%,101%,110%
COc1ccc(-c2cc(-c3ccc(Nc4nc(Nc5ccccc5)nc(Nc5ccc(Cl)cc5)n4)cc3)nc(N)c2C#N)cc1,6.85% (active),26.7%,71.9%,-57.9% (active),–,-21.8% (active),22.8%,-97.3% (active),-72.9% (active)
CCOc1ccc2nc(-c3cccc(OCC(=O)NC(C)C)c3)nc(Nc3ccc(-c4cn[nH]c4)cc3)c2c1,-27.6% (active),-62% (active),19.4%,-33.8% (active),0.124% (active),-81.1% (active),-6.26% (active),-10.8% (active),-71.4% (active)
O=c1cc(-c2ccc(OCc3ccccc3)cc2)oc2c(I)c(OCc3ccccc3)cc(OCc3ccccc3)c12,105%,79.7%,104%,90.1%,94.7%,85.1%,90.3%,101%,107%
